Screens as filed in PubChem BioAssay.
An excerpt weighted towards active compounds, which were near 6.7% of everything screened.
T cruzi growth: T. cruzi proliferation inhibition. inhibition, % at 8.34 µM. T. cruzi beta-gal in NIH3T3, GalScreen luminescence, 90 h. 5.9% of 77,000 active. AID 624255;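 active = mean inhibition above about 93%, with at least 55% of replicates each passing it, limit read from the data, passing the limit was not always enough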
Pf Dd2 growth: blocks growth of Plasmodium falciparum Dd2 parasites; P. falciparum Dd2 growth, SYBR Green, 72 h; active compounds read low; activity change, % at 10 µM; 2.3% of 94,000 active; AID 1159554; in the data active = activity change below about -80%
C diff growth: inhibitors of Clostridium difficile growth | Clostridium difficile clinical isolate growth, OD600, 24 h; active compounds read low | growth activity, negative = inhibition, % at 16 µg/mL (by protocol) | 0.25% of 86,000 active;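 active = mean growth activity at or below -80% and every replicate also at or below -80%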;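 also: 0% = DMSO wells and -100% = levofloxacin 16 µg/mL wells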
Active calls of the source: *; / = not tested or not shown.

SMILES | T cruzi growth | Pf Dd2 growth | C diff growth
N#C[C@@H]1[C@H](c2ccccc2-c2cccc(F)c2)[C@H](CO)N1C(=O)C1CCCC1 | / | -95* | 3
C[C@@H]1CCCCO[C@@H](CN(C)Cc2ccc(C(=O)Nc3ccccc3N)cc2)[C@@H](C)CN([C@H](C)CO)C(=O)c2cc(NS(=O)(=O)c3ccccc3)ccc2O1 | / | -81* | 3
CCCC#Cc1ccc2c(c1)O[C@H](CN(C)C(=O)Nc1ccc(OC)cc1)[C@@H](C)CN([C@H](C)CO)S2(=O)=O | 75 | -35 | 2
C[C@H]1CN([C@@H](C)CO)C(=O)c2cccc(NC(=O)CCCCCC(=O)Nc3ccccc3N)c2O[C@@H]1CN(C)Cc1ccc(Cl)c(Cl)c1 | / | -92* | 2
Cc1ccc(S(=O)(=O)N(C)C[C@H]2OCCCC[C@H](C)Oc3ccc(NC(=O)CCC(F)(F)F)cc3C(=O)N([C@H](C)CO)C[C@@H]2C)cc1 | / | -52 | /
O=C(C[C@H]1CC[C@H]2[C@@H](COC[C@@H](O)CN2CC2CCCCC2)O1)NCc1ccc(F)cc1 | -1 | / | 15
C[C@@H]1CCCCO[C@@H](CN(C)S(=O)(=O)c2ccc(Cl)cc2)[C@@H](C)CN([C@H](C)CO)C(=O)c2cc(NC(=O)Nc3ccccc3)ccc2O1 | -7 | -84* | /
C[C@@H]1CCCCO[C@H](CN(C)C(=O)Nc2ccccc2)[C@H](C)CN([C@@H](C)CO)C(=O)c2cc(NC(=O)Nc3ccccc3)ccc2O1 | 75 | -74 | 2
C[C@@H]1CN([C@@H](C)CO)C(=O)c2ccccc2-c2ccccc2CO[C@H]1CN(C)C(=O)Nc1cccc(F)c1 | 22 | -83* | /
O=C(C1CCC1)N1CC(=O)N2[C@H](CO)[C@@H](c3ccc(C#CCc4ccccc4)cc3)[C@@H]2C1 | / | -86* | -9
C[C@@H]1CCCCO[C@@H](CN(C)Cc2ccc(C(F)(F)F)cc2)[C@H](C)CN([C@@H](C)CO)C(=O)c2cc(NC(=O)Cc3ccccc3)ccc2O1 | -11 | -86* | /
CO[C@@H]1CN(C)C(=O)c2ccc(NS(=O)(=O)c3ccc(C)cc3)cc2OC[C@H](C)N(C(=O)NC(C)C)C[C@H]1C | -28 | / | /
COCCNC(=O)C[C@H]1C[C@@H]2c3cc(NC(=O)c4cccnc4)ccc3O[C@@H]2[C@@H](CO)O1 | 20 | 15 | 2
C[C@H]1CN([C@@H](C)CO)C(=O)c2cccc(NC(=O)c3nc4ccccc4s3)c2O[C@H]1CN(C)C(=O)Nc1ccc(C(F)(F)F)cc1 | 74 | -73 | 3
CCC(=O)N[C@H]1C=C[C@@H](CC(=O)NCCN2CCCCC2)O[C@H]1CO | -44 | 31 | 0
CC=Cc1ccc2n(c1=O)C[C@H]1[C@H](CO)[C@@H](C(=O)NCCc3ccccc3)[C@@H]2N1C (mixture of isomers) | -23 | 9 | 0
CC(C)NC(=O)N(C)C[C@H]1Oc2ccc(NC(=O)C3CC3)cc2C(=O)N([C@H](C)CO)C[C@H]1C | 15 | -3 | 0
N#C[C@H]1[C@H](c2ccccc2-c2cccc(F)c2)[C@@H](CO)N1C(=O)C1CC1 | / | 23 | 3
CO[C@@H]1CN(C)C(=O)c2ccc(NC(=O)Nc3ccccc3F)cc2OC[C@@H](C)N(CCC(F)(F)F)C[C@H]1C | 67 | -85* | 6
COc1ccc2c3c([nH]c2c1)[C@@H](CO)N(C(=O)c1ccc(F)cc1)CC31CN(C(=O)CC2CC2)C1 | / | -9 | 3
C[C@H]1CN([C@@H](C)CO)S(=O)(=O)c2ccc(-c3cccc(C#N)c3)cc2O[C@H]1CN(C)C(=O)Nc1cc(F)ccc1F | / | -18 | 4
C[C@H]1CN([C@@H](C)CO)C(=O)c2ccccc2-c2ccccc2CO[C@H]1CN(C)C(=O)c1cc(Cl)cc(Cl)c1 | / | -83* | -7
CCCC#Cc1cnc2c(c1)C(=O)N([C@H](C)CO)C[C@H](C)[C@@H](CN(C)C(=O)Nc1cc(F)ccc1F)O2 | / | -63 | -18
N#Cc1cccc(-c2ccc3c(c2)[C@@H]2[C@@H](CCN2Cc2ccc4c(c2)OCO4)[C@@H](CO)N3)c1 | 22 | -55 | -98*
N#C[C@H]1[C@@H](c2ccc(C#Cc3ccccc3F)cc2)[C@@H](CO)N1C(=O)C1CCCC1 | / | -89* | -14
SMILES | T cruzi growth | Pf Dd2 growth | C diff growth
C[C@@H]1CN([C@H](C)CO)C(=O)c2cc(NS(=O)(=O)c3ccccc3)ccc2O[C@@H](C)CCCCO[C@H]1CN(C)C(=O)c1ccccc1 | / | -17 | -1
CO[C@H]1CN(C)C(=O)c2ccc(NC(=O)Nc3cc(Cl)cc(Cl)c3)cc2OC[C@H](C)NC[C@H]1C | -7 | -89* | -96*
Cc1noc(C)c1NC(=O)N[C@H]1C=C[C@@H](CC(=O)N2CCCCC2)O[C@H]1CO | 49 | 22 | -1
O=S(=O)(Cc1ccccc1)N1CCCCN2[C@H](CO)[C@H](c3ccc(-c4ccncc4)cc3)[C@@H]2C1 | -70 | -2 | 1
O=C(C1CCCCC1)N1CC(=O)N2[C@H](CO)[C@H](c3ccc(-c4cccnc4)cc3)[C@H]2C1 | / | 7 | -2
O=C(c1cnccn1)N1CC(=O)N2[C@H](CO)[C@@H](c3ccc(C#CC4CCCC4)cc3)[C@@H]2C1 | / | -17 | -16
COc1ccc(NC(=O)N(C)C[C@H]2Oc3c(NC(=O)CCCCCC(=O)Nc4ccccc4N)cccc3C(=O)N([C@@H](C)CO)C[C@H]2C)cc1 | / | -89* | 5
CC(C)C#Cc1ccc2c(c1)O[C@H](CN(C)Cc1ccccn1)[C@H](C)CN([C@@H](C)CO)S2(=O)=O | 74 | -74 | 26
COc1ccc2c3c([nH]c2c1)[C@H](CO)N(Cc1cccc(F)c1)CC31CN(CC2CC2)C1 | / | -85* | 7
C[C@@H]1CCCCO[C@@H](CN(C)C(=O)Nc2cccc3ccccc23)[C@H](C)CN([C@H](C)CO)C(=O)c2cc(NS(=O)(=O)c3ccc(Cl)cc3)ccc2O1 | 90 | -14 | -4
COc1ccc(CNC(=O)C[C@@H]2C[C@@H]3c4cc(NC(=O)C5CCC5)ccc4O[C@@H]3[C@@H](CO)O2)cc1 | -36 | 2 | 3
C[C@H](CO)N1C[C@H](C)[C@H](CN(C)C(=O)Nc2cc(F)ccc2F)Oc2cc(/C=C/c3ccccc3)ccc2S1(=O)=O | / | -88* | 1
COc1ccc(S(=O)(=O)N(C)C[C@H]2OCCCC[C@H](C)Oc3ccc(NC(=O)Nc4ccc(C(F)(F)F)cc4)cc3C(=O)N([C@H](C)CO)C[C@@H]2C)cc1 | 87 | -62 | -2
N#C[C@H]1[C@H](c2ccc(C#CC3CCCCC3)cc2)[C@H](CO)N1C(=O)Nc1ccc(F)cc1 | / | -26 | 53
COc1ccc2c3c([nH]c2c1)[C@@H](CO)N(CC1CC1)CC31CN(C(=O)c2ccccc2)C1 | / | -85* | 9
O=C(Cc1ccccc1)N1CC(=O)N2[C@H](CO)[C@H](c3ccc(C#CCc4ccccc4)cc3)[C@H]2C1 | / | -89* | -15
